# Calls of active or inactive are those of the source. Unless noted, how the calls were made is not given here.
# Key:
# [1] = HepG2 liver cancer cell viability effects, profiling panel, resazurin fluorescence, 24 h, PK04 Diversity Set (AID 1172); conditions: higher = more signal
# [2] = basal S. cerevisiae growth modulation, no modifier, primary screen, OD600, strain BY4716, 24 h, basal condition (AID 1173); conditions: OD600, 24 h, higher = more signal, called active from +8 up or from −8 down
# [3] = MM1S myeloma cell viability, profiling panel, resazurin fluorescence, basal, 24 h, PK04 Diversity Set (AID 1174); conditions: higher = more signal, called active from +8 up or from −8 down;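 further: MM1S multiple myeloma cell line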
# [4] = biological target: Dihydroorotate dehydrogenase (quinone), mitochondrial (Plasmodium falciparum (isolate 3D7)) (UniProt Q08210); assay: PfDHODH enzyme inhibitors, primary screen, biochemical, C-terminal His tag, absorbance 600 nm (AID 1175); conditions: DCIP absorbance 600 nm, higher = more signal, called active from +8 up or from −8 down;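 further: recombinant parasite enzyme with a five histidine tag at its C terminus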
# [5] = P. aeruginosa biofilm formation inhibitors, primary screen, strain PAO1, LB-PBS medium, absorbance 600 nm (AID 1176); conditions: P. aeruginosa PAO1 growth/biofilm, A600, 12 h; higher = more signal
# [6] = S. cerevisiae RM11-1a growth modifiers, primary screen, strain RM11-1a, OD600, basal, 24 h (AID 1177); conditions: OD600, 24 h, higher = more signal, called active from +8 up or from −8 down;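 further: cultures grown under basal conditions with no added stressor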
# [7] = E. coli acrAB mutant growth effects, primary screen, E. coli filamentation inducers, strain DRC39, OD650, 24 h (AID 1178); conditions: higher = more signal, called active from +8 up or from −8 down;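 further: growth measured as culture turbidity by optical density at 650 nm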
# [8] = E. coli acrAB mutant growth effects, primary screen, E. coli filamentation inducers, strain DRC39, OD650, 48 h (AID 1179);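 further: screen aims at cell division blockers that make cells filament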; conditions: E. coli DRC39 delta-acrAB growth, higher = more signal, called active from +8 up or from −8 down
# [9] = RPMI8226 myeloma cell viability, profiling panel, resazurin fluorescence, basal, 24 h, PK04 Diversity Set (AID 1180); conditions: higher = more signal;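 further: RPMI8826 multiple myeloma cell line at 5000 cells per well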
# [10] = biological target: E3 ubiquitin-protein ligase XIAP (Homo sapiens) (UniProt P98170); assay: XIAP binders, primary screen, biophysical, small-molecule microarray, fluorescence 635 nm (AID 1181); conditions: small-molecule microarray binding, higher = more signal;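 further: score merges 667 nm emission and signal to noise over triplicate slides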
# [11] = tested on: XIP peptide (Xip251-270) binding; assay: small-molecule binders of XIP peptide, primary screen, biochemical, small-molecule microarray, fluorescence 635/667 nm, 0.1 µg/mL protein (AID 1182); conditions: fluorescent protein binding, 635 nm, higher = more signal, called active from +8 up or from −8 down
# XIP peptide (Xip251-270) = assay: small-molecule binders of XIP peptide, primary screen, biochemical, small-molecule microarray, fluorescence 635/667 nm, 0.5 µg/mL protein (AID 1183); conditions: small-molecule microarray binding, fluorescence 635 nm; higher = more signal
# [12] = Plasmodium falciparum growth inhibition, primary screen, strain 3D7, DAPI fluorescence, 100 nL (AID 1184);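 further: parasites grown inside human red blood cells in medium with human serum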; conditions: P. falciparum 3D7 growth, 3 d, higher = more signal
# [13] = biological target: Homeobox protein Hox-A13 (Mus musculus) (UniProt Q62424); assay: inhibitors of HoxA13-DNA binding, primary screen, biochemical, fluorescence polarization, labeled oligonucleotide (AID 1185); conditions: 15 min, higher = more signal, called active from +8 up or from −8 down
# [14] = inhibitors of hydroxyurea-induced Chk1 phosphorylation, primary screen, imaging, HeLa, phospho-Chk1 antibody, percent positive cells (AID 1186); conditions: hydroxyurea-induced phospho-Chk1 immunofluorescence imaging, higher = more signal
# [15] = inhibitors of hydroxyurea-induced Chk1 phosphorylation, primary screen, imaging, HeLa, phospho-Chk1 nuclear intensity (AID 1187); conditions: hydroxyurea-induced phospho-Chk1 immunofluorescence imaging, higher = more signal
# Dihydroorotate dehydrogenase (quinone), mitochondrial (Plasmodium falciparum (isolate 3D7)), sequence (Q08210 whole entry, looked up): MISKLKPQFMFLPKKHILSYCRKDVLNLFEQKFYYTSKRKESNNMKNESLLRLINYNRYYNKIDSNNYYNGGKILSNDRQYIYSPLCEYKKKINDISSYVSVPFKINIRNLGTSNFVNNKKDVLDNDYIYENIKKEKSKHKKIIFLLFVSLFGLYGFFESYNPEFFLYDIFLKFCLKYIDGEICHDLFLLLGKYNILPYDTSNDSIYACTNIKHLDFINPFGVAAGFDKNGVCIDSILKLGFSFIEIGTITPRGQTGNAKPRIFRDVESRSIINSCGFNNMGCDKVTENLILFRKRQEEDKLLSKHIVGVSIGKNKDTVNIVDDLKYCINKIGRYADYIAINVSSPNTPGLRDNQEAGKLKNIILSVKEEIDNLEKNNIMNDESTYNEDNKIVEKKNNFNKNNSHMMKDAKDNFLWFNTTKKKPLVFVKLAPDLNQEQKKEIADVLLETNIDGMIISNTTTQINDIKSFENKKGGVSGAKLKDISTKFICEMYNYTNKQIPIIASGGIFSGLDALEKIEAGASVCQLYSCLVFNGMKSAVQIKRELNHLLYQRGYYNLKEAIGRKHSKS
# E3 ubiquitin-protein ligase XIAP (Homo sapiens), sequence (P98170 whole entry, looked up): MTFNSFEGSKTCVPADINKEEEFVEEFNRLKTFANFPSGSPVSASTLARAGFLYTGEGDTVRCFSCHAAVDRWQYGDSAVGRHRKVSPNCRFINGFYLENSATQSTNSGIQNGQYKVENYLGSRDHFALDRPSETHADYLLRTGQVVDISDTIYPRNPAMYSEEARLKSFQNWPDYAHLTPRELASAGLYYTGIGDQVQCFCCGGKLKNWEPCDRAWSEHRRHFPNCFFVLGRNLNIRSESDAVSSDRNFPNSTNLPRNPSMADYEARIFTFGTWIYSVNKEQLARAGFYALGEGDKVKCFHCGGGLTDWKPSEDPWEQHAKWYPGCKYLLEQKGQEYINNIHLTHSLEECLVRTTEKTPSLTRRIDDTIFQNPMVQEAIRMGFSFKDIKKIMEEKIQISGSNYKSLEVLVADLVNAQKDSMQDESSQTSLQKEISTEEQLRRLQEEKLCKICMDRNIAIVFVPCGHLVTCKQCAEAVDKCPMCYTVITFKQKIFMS
# Homeobox protein Hox-A13 (Mus musculus), sequence (Q62424 whole entry, looked up): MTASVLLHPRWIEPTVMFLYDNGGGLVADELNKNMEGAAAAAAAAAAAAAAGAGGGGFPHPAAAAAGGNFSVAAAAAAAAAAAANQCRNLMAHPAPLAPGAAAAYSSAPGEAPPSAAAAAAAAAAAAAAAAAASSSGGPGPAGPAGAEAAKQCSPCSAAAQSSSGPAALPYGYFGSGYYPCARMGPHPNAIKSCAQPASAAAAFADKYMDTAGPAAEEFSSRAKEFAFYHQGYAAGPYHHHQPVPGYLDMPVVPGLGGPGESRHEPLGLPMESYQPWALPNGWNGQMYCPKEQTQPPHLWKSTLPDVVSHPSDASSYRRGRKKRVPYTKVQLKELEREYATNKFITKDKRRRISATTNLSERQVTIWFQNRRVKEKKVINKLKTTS
SMILES,z-score [1],z-score [2],z-score [3],composite z-score [4],z-score [5],z-score [6],z-score [7],z-score [8],z-score [9],composite z-score [10],composite z-score [11],composite z-score (XIP peptide (Xip251-270)),z-score [12],z-score [13],z-score [14],z-score [15]
CC(=O)NCCCC[C@@H]1NC(=O)[C@@H]2C[C@H](C(=O)NCCCCN(C)C)[C@H](c3cccc(OCCO)c3)N2C1=O,1.03,0.108 (inactive),-0.721 (inactive),-0.446 (inactive),-0.875 (inactive),0.0173 (inactive),0.374 (inactive),0.313 (inactive),0.507,-0.404,0.172 (inactive),0.237,-0.363,-1.75 (inactive),-0.281 (inactive),-0.0329 (inactive)
CCCC=C(CCC)[C@@H](NC(=O)Oc1ccc(F)cc1)c1ccc(C(=O)OC)cc1,1.01,1.21 (inactive),0.0374 (inactive),0.58 (inactive),0.535 (inactive),1.2 (inactive),-0.0379 (inactive),0.0821 (inactive),-1.94,0.248,0.814 (inactive),0.302,-0.476,-0.734 (inactive),0.239 (inactive),0.34 (inactive)
CC1CC/C=C\[C@H]2OC34C=CCN(c5ccc(Cl)cc5)C(=O)[C@H]3N(CCO)C(=O)[C@]4(C)C2C(=O)O1 (some centres undefined),-0.349,-0.152 (inactive),-1.13 (inactive),-0.0582 (inactive),0.0962 (inactive),-0.245 (inactive),-0.135 (inactive),-0.672 (inactive),0.102,-0.0785,1.21 (inactive),0.18,-0.515,-4.66 (inactive),-0.0711 (inactive),-0.271 (inactive)
CC(C)(C)OC(=O)CC[C@]12N=C(c3ccc(OCCCO)cc3)O[C@H]1c1ccccc1N(CCS(=O)(=O)c1ccccc1)C2=O,0.0763,0.688 (inactive),-3.32 (inactive),0.017 (inactive),2.21 (inactive),1.84 (inactive),0.908 (inactive),0.0504 (inactive),-1.19,0.0761,1.11 (inactive),0.781,-1.96,-2.7 (inactive),-0.266 (inactive),-0.249 (inactive)
CC(C)(C)OC(=O)CC[C@]1(C(=O)O)N=C(c2ccc(OCCCO)cc2)O[C@H]1c1ccccc1N=[N+]=[N-],0.144,-0.278 (inactive),-1.32 (inactive),-0.533 (inactive),0.286 (inactive),-0.715 (inactive),0.0508 (inactive),0.49 (inactive),0.056,0.0989,1.25 (inactive),0.907,-0.164,-5.39 (inactive),0.0751 (inactive),-0.136 (inactive)
COCC(=C=CC[C@@H](O)c1ccccc1OCCO)C[C@@H](O)c1cc(Cl)cc(Cl)c1O,-0.127,-2.33 (inactive),-0.541 (inactive),-1.31 (inactive),0.26 (inactive),0.216 (inactive),-0.259 (inactive),-0.424 (inactive),-0.394,-0.0553,0.589 (inactive),0.682,-1.84,-3.71 (inactive),0.161 (inactive),0.377 (inactive)
CC1CC/C=C\[C@H]2OC34C=CCN(Cn5nnc6ccccc65)C(=O)[C@H]3N(C(CO)C(C)C)C(=O)[C@@H]4C2C(=O)O1 (some centres undefined),0.913,0.673 (inactive),-1.29 (inactive),-0.64 (inactive),0.357 (inactive),-0.271 (inactive),0.465 (inactive),0.275 (inactive),0.0555,0.646,0.575 (inactive),0.212,-0.918,-5.58 (inactive),0.822 (inactive),0.71 (inactive)
[N-]=[N+]=NCc1ccccc1[C@@H]1OC(c2ccc(OCCCO)cc2)=N[C@]1(CCS(=O)(=O)c1ccccc1)C(=O)NCc1ccccc1,0.239,0.743 (inactive),-0.304 (inactive),0.59 (inactive),0.882 (inactive),0.797 (inactive),0.198 (inactive),-0.678 (inactive),0.144,0.194,0.212 (inactive),0.838,-2.5,-0.438 (inactive),0.21 (inactive),-0.126 (inactive)
O=C1O[C@H](c2ccccc2)[C@H](c2ccccc2)N2[C@H]1[C@@H](C(=O)Nc1nc3ccccc3s1)[C@]1(C(=O)Nc3ccc(C#CC4(O)CCCCCC4)cc31)[C@H]2c1ccc(OCCO)cc1,-0.43,1.16 (inactive),-1.4 (inactive),-0.568 (inactive),4.15 (inactive),0.773 (inactive),-0.34 (inactive),-0.706 (inactive),-1.1,0.167,2.25 (inactive),0.663,-1.8,-0.979 (inactive),0.341 (inactive),0.346 (inactive)
O=C1OCCC/C=C\[C@H]2OC34C=CCN(CCN5CCOCC5)C(=O)[C@H]3N(CCCO)C(=O)[C@@H]4C12 (some centres undefined),-0.0764,-0.314 (inactive),-0.146 (inactive),-0.053 (inactive),-0.525 (inactive),-1.22 (inactive),-0.0395 (inactive),-0.125 (inactive),0.125,0.138,0.976 (inactive),-1.17,0.211,-6.44 (inactive),0.697 (inactive),0.826 (inactive)
O=C1C2C=CC(C(O)c3c(F)cccc3Cl)N(Nc3ccccc3)C2C(=O)N1c1ccccc1 (centres undefined),0.947,-1.48 (inactive),-0.478 (inactive),0.693 (inactive),-0.131 (inactive),-0.679 (inactive),0.302 (inactive),1.28 (inactive),0.284,0.0975,0.469 (inactive),0.702,-0.342,-3.25 (inactive),0.653 (inactive),0.683 (inactive)
C#CCNC(=O)[C@H](Cc1ccccc1)NC(=O)CCC(=O)O,-0.487,-0.734 (inactive),-0.135 (inactive),0.139 (inactive),0.927 (inactive),-0.051 (inactive),-0.306 (inactive),-0.125 (inactive),-1.28,-0.239,0.234 (inactive),-1.75,-0.213,-0.118 (inactive),-0.482 (inactive),-0.815 (inactive)
Cc1ccc(S[C@]2(C(=O)NCCN3CCOCC3)CC(=O)N(Cc3ccccc3)[C@@H]2c2ccc(CO)cc2I)cc1,-0.396,-3.23 (inactive),-2.91 (inactive),-4.58 (inactive),0.422 (inactive),-1.71 (inactive),0.359 (inactive),-0.46 (inactive),-2.02,-0.152,0.302 (inactive),0.0473,-1.44,-1.69 (inactive),-0.0659 (inactive),0.184 (inactive)
COCCOC(=O)N1C(=O)[C@@]2(c3cc(C#CCCO)ccc31)[C@H](c1ccc(OCCO)cc1)N1[C@H](c3ccccc3)[C@H](c3ccccc3)OC(=O)[C@H]1[C@@H]2C(=O)N1CCN(c2ncccn2)CC1,0.235,1.37 (inactive),0.327 (inactive),-0.547 (inactive),1.27 (inactive),1.24 (inactive),-0.448 (inactive),-0.327 (inactive),0.52,-0.212,-0.112 (inactive),0.676,-1.98,0.671 (inactive),0.159 (inactive),-0.0774 (inactive)
C=CCNC(=O)[C@H]1[C@@H]2C(=O)O[C@@H](c3ccccc3)[C@@H](c3ccccc3)N2[C@@H](c2ccc(O)cc2)[C@]12C(=O)N(C(=O)OCCOC)c1ccc(C#CCNC(N)=O)cc12,-0.173,0.516 (inactive),0.244 (inactive),0.132 (inactive),0.911 (inactive),1.14 (inactive),0.204 (inactive),-0.135 (inactive),-0.17,-0.219,0.17 (inactive),0.53,2.38,-3.07 (inactive),-0.237 (inactive),-0.625 (inactive)
O=C1NCC(=O)N2[C@@H]1C[C@@H](C(=O)O)[C@H]2c1cccc(OCCO)c1,0.0195,-0.816 (inactive),-0.159 (inactive),0.97 (inactive),-0.53 (inactive),0.569 (inactive),-0.151 (inactive),0.524 (inactive),-0.828,3.93,6.39 (inactive),1.02,0.0934,-1.39 (inactive),-0.467 (inactive),-0.367 (inactive)
CN(C)CCCNC(=O)[C@@]1(c2ccc([N+](=O)[O-])cc2)CC(=O)N(C2CCCCC2)[C@@H]1c1ccc(CO)cc1,-0.252,-1.59 (inactive),-0.0665 (inactive),0.456 (inactive),-0.177 (inactive),-0.0078 (inactive),0.328 (inactive),-0.16 (inactive),-0.155,-0.0073,-0.209 (inactive),-0.0124,-1.11,-0.842 (inactive),-0.196 (inactive),-0.495 (inactive)
O=C(O)[C@@]1(CCS(=O)(=O)c2ccccc2)COC(c2ccc(OCCCO)cc2)=N1,0.444,0.0291 (inactive),-0.21 (inactive),0.0614 (inactive),-0.347 (inactive),-0.197 (inactive),-0.43 (inactive),-0.216 (inactive),0.0149,0.0767,-0.0596 (inactive),-0.271,0.917,-2.82 (inactive),-0.333 (inactive),-0.52 (inactive)
CC(C)N1C(=O)c2ccccc2[C@](C)(C(=O)NCc2ccccc2)[C@@H]1c1ccc(CO)cc1,-0.394,-0.704 (inactive),-1.09 (inactive),0.0524 (inactive),1.06 (inactive),-0.271 (inactive),0.0861 (inactive),-0.681 (inactive),0.121,0.0623,-0.534 (inactive),0.48,-0.771,-1.51 (inactive),0.0268 (inactive),0.0578 (inactive)

# Reference: PubChem BioAssay
